Test system: HEK293 WT BDD-FVIII-Gluc
Assay: secreted FVIII-Gluc luciferase Z-score vs DMSO control; higher = more FVIII-Gluc secretion
Details: 5 µM
Protocol: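 Natural plant-compound library (480 compounds, ST catalogue IDs) screened on HEK293 cells stably expressing WT BDD-FVIII-Gaussia luciferase fusion at 5 µM. Secreted Gluc activity in the medium is given as a Z-score relative to DMSO controls.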

For `OC[C@H]1O[C@@H](O[C@@H]2[C@@H](CO)O[C@](O)(CO)[C@H]2O)[C@H](O)[C@@H](O)[C@H]1O`, which “secreted FVIII-Gluc luciferase Z-score” value is on record?
The value was 0.26.

How did the “secreted FVIII-Gluc luciferase Z-score” value turn out when `Nc1ncnc2c1ncn2[C@H]1C[C@H](O)[C@@H](COP(=O)(O)O)O1` was run?
Its value is 0.376.

With `Cc1c(-c2ccccc2)oc2cc(O)ccc2c1=O` as the compound, how does the “secreted FVIII-Gluc luciferase Z-score” value read?
Its value is -0.0243.

For `COc1ccc(-c2oc3cc(OC)c(OC(C)=O)c(OC)c3c(=O)c2OC)cc1OC(C)=O`, which “secreted FVIII-Gluc luciferase Z-score” value is on record?
The value was -0.47.

With `COC(=O)[C@@H]1[C@H]2C[C@H]3c4[nH]c5ccccc5c4CCN3C[C@@H]2CC[C@@H]1O` as the compound, how does the “secreted FVIII-Gluc luciferase Z-score” value read?
The value was 0.00333.

For `Cc1ncc(CO)c(C=O)c1O`, which “secreted FVIII-Gluc luciferase Z-score” value is on record?
Its value is 1.01.

How did the “secreted FVIII-Gluc luciferase Z-score” value turn out when `C=C1CCC2C(C)(CC[C@@H](O)C2(C)C)C1COc1ccc2ccc(=O)oc2c1` (stereo partly drawn) was run?
The value was 0.344.

For `Nc1nc2c(ncn2[C@H]2C[C@H](O)[C@@H](COP(=O)(O)O)O2)c(=O)[nH]1`, which “secreted FVIII-Gluc luciferase Z-score” value is on record?
Its value is 0.653.

For `O=c1cc(-c2cccc(O)c2)oc2cc(O)ccc12`, which “secreted FVIII-Gluc luciferase Z-score” value is on record?
Its value is -0.00771.

Which “secreted FVIII-Gluc luciferase Z-score” value does the source give for `OC[C@@H]1OC(O)[C@@H](O)[C@H](O)[C@H]1O[C@H]1O[C@H](CO)[C@@H](O)[C@H](O)[C@H]1O` (stereo partly drawn) here?
The value was 0.204.

`C=C1CCC2OC2(C)CCC2C1CC2(C)C` (stereo not drawn) was tested. Which “secreted FVIII-Gluc luciferase Z-score” value did it give?
Its value is 0.146.

How did the “secreted FVIII-Gluc luciferase Z-score” value turn out when `CO[C@H]1/C=C/O[C@@]2(C)Oc3c(C)c(O)c4c(O)c(c(C=O)c(O)c4c3C2=O)NC(=O)/C(C)=C\C=C\[C@H](C)[C@H](O)[C@@H](C)[C@@H](O)[C@@H](C)[C@H](OC(C)=O)[C@@H]1C` was run?
Its value is 1.13.

With `NC[C@@H]1O[C@H](O[C@H]2[C@@H](O)[C@H](O[C@@H]3[C@@H](O)[C@H](N)C[C@H](N)[C@H]3O[C@H]3O[C@H](CN)[C@@H](O)[C@H](O)[C@H]3N)O[C@@H]2CO)[C@H](N)[C@@H](O)[C@@H]1O` as the compound, how does the “secreted FVIII-Gluc luciferase Z-score” value read?
The value was 0.572.

With `COc1cc2cc3c4c(cc(OC)c(OC)c4c2cc1OC)CCN3C` as the compound, how does the “secreted FVIII-Gluc luciferase Z-score” value read?
The value was 0.0768.

Which “secreted FVIII-Gluc luciferase Z-score” value does the source give for `COc1cc(CNC(=O)CCCC/C=C/C(C)C)ccc1O` here?
The value was -0.484.

Which “secreted FVIII-Gluc luciferase Z-score” value does the source give for `CC(=O)C1=C(O)C=C2Oc3c(C(C)=O)c(O)c(C)c(O)c3[C@]2(C)C1=O` here?
The value was 1.04.

Which “secreted FVIII-Gluc luciferase Z-score” value does the source give for `Oc1cc(O)c2c(c1)O[C@H](c1ccc(O)c(O)c1)[C@@H](O)C2` here?
The value was 0.0727.

`C=C[C@@](C)(O)CC[C@@H]1[C@@]2(C)CCCC(C)(C)[C@@H]2CC[C@@]1(C)O` was tested. Which “secreted FVIII-Gluc luciferase Z-score” value did it give?
The value was 0.556.

With `CC(Cc1ccc(O)c(O)c1)C(C)Cc1ccc(O)c(O)c1` (stereo not drawn) as the compound, how does the “secreted FVIII-Gluc luciferase Z-score” value read?
Its value is 0.14.

How did the “secreted FVIII-Gluc luciferase Z-score” value turn out when `CC(=O)N1C=C(C2CCCCN2)CCC1` (stereo not drawn) was run?
Its value is 0.76.

Which “secreted FVIII-Gluc luciferase Z-score” value does the source give for `CO[C@@H]1[C@@H](O[C@@H]2O[C@H](C)[C@@H](O[C@H]3C[C@@](C)(O)[C@@H](OC(=O)CC(C)C)[C@H](C)O3)[C@H](N(C)C)[C@H]2O)[C@@H](CC=O)C[C@@H](C)[C@@H](O)/C=C/C=C/C[C@@H](C)OC(=O)C[C@H]1OC(C)=O` here?
Its value is 0.0728.

How did the “secreted FVIII-Gluc luciferase Z-score” value turn out when `O=C(/C=C/c1ccc(O)c(O)c1)OC(Cc1ccc(O)c(O)c1)C(=O)O` (stereo not drawn) was run?
Its value is 0.861.

Which “secreted FVIII-Gluc luciferase Z-score” value does the source give for `CC12CCC3c4ccc(O)cc4CCC3C1CCC2=O` (stereo not drawn) here?
The value was 0.301.

For `CC1CC[C@H](C(C)C)C(O)C1` (stereo partly drawn), which “secreted FVIII-Gluc luciferase Z-score” value is on record?
Its value is 0.453.

With `CC(C)CC(N)C(=O)O` (stereo not drawn) as the compound, how does the “secreted FVIII-Gluc luciferase Z-score” value read?
The value was 0.117.

How did the “secreted FVIII-Gluc luciferase Z-score” value turn out when `NCCc1cnc[nH]1` was run?
Its value is 0.378.

With `C/C1=C\CC(OC(=O)c2ccc(O)cc2)/C(C)=C/C(O)C(C)(C)CCC1` (stereo not drawn) as the compound, how does the “secreted FVIII-Gluc luciferase Z-score” value read?
Its value is -0.0859.

Which “secreted FVIII-Gluc luciferase Z-score” value does the source give for `CC1(C)S[C@@H]2[C@H](NC(=O)C(N)c3ccccc3)C(=O)N2[C@H]1C(=O)O` (stereo partly drawn) here?
The value was -0.57.

Which “secreted FVIII-Gluc luciferase Z-score” value does the source give for `COc1cc2ccc(=O)oc2c(O)c1OCC=C(C)C` here?
Its value is -0.0513.

For `COc1c2occc2cc2ccc(=O)oc12`, which “secreted FVIII-Gluc luciferase Z-score” value is on record?
The value was 0.821.

With `COc1ccc2c(c1OC)C(Cc1ccccc1)N1CCc3cc4c(cc3C1=C2)OCO4` (stereo not drawn) as the compound, how does the “secreted FVIII-Gluc luciferase Z-score” value read?
Its value is 0.115.

Which “secreted FVIII-Gluc luciferase Z-score” value does the source give for `Nc1ncnc2c1ncn2[C@@H]1O[C@H](CO)[C@@H](O)[C@H]1O` here?
The value was 0.566.

How did the “secreted FVIII-Gluc luciferase Z-score” value turn out when `Cc1ccc2oc(-c3ccccc3)cc(=O)c2c1` was run?
Its value is 0.845.

With `C[C@H](O)[C@H](O)[C@@H](O)c1cnc2nc(N)[nH]c(=O)c2n1` as the compound, how does the “secreted FVIII-Gluc luciferase Z-score” value read?
The value was 0.588.

Which “secreted FVIII-Gluc luciferase Z-score” value does the source give for `O=C(O)CCCCC1CCSS1` (stereo not drawn) here?
The value was -0.0345.

With `N=c1ccn2c(n1)OC1C2OC(CO)[C@H]1O` (stereo partly drawn) as the compound, how does the “secreted FVIII-Gluc luciferase Z-score” value read?
The value was -1.3.

Which “secreted FVIII-Gluc luciferase Z-score” value does the source give for `O=C1C[C@H](c2ccccc2)Oc2cc(O)cc(O)c21` here?
The value was 0.533.

With `COC(=O)C1C2CC3c4[nH]c5cc(OC)ccc5c4CCN3CC2CC(OC(=O)c2cc(OC)c(OC)c(OC)c2)C1OC` (stereo not drawn) as the compound, how does the “secreted FVIII-Gluc luciferase Z-score” value read?
The value was -0.436.
